# From ChEMBL document CHEMBL1961873, “Compounds: GSK PKIS; Assays: Nanosyn kinase panel” (2012)
# What was measured:
# [1] = molecular target: Ribosomal protein S6 kinase alpha-6 (Homo sapiens) (UniProt Q9UK32); conditions: at 1 µM;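 also: each value is a mean inhibition of RSK4 from a GSK PKIS panel screen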
# [2] = molecular target: T1, Serine/threonine-protein kinase Sgk1 (Homo sapiens) (UniProt O00141); conditions: at 0.1 µM
# T1 sequence (whole entry): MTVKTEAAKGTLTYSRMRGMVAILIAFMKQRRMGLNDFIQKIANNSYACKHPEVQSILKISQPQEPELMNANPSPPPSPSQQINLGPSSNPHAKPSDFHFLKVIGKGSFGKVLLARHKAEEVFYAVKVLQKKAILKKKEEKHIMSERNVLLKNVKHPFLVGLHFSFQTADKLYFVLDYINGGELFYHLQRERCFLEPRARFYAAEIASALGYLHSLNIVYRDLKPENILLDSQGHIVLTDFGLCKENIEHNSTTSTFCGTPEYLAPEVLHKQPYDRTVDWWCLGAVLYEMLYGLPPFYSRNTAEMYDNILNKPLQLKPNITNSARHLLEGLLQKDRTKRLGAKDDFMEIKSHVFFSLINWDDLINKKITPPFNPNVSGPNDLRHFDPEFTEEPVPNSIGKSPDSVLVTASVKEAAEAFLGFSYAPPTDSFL
# [3] = molecular target: T1, Serine/threonine-protein kinase Sgk1 (Homo sapiens); conditions: at 1 µM
# [4] = molecular target: T2, Serine/threonine-protein kinase Sgk2 (Homo sapiens) (UniProt Q9HBY8); conditions: at 0.1 µM
# T2 sequence (whole entry): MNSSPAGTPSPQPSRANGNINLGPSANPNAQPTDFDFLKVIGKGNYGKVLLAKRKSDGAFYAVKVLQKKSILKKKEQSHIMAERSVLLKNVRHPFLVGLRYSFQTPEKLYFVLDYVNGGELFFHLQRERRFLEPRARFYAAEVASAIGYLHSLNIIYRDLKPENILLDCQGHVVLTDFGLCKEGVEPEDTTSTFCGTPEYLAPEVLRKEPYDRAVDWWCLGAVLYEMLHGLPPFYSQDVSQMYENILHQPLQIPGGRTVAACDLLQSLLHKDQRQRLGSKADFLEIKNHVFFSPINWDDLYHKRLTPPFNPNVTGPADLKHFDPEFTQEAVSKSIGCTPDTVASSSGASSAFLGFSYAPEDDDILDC
# [5] = molecular target: T2, Serine/threonine-protein kinase Sgk2 (Homo sapiens); conditions: at 1 µM
# [6] = molecular target: T3, Serine/threonine-protein kinase Sgk3 (Homo sapiens) (UniProt Q96BR1); conditions: at 0.1 µM
# T3 sequence (whole entry): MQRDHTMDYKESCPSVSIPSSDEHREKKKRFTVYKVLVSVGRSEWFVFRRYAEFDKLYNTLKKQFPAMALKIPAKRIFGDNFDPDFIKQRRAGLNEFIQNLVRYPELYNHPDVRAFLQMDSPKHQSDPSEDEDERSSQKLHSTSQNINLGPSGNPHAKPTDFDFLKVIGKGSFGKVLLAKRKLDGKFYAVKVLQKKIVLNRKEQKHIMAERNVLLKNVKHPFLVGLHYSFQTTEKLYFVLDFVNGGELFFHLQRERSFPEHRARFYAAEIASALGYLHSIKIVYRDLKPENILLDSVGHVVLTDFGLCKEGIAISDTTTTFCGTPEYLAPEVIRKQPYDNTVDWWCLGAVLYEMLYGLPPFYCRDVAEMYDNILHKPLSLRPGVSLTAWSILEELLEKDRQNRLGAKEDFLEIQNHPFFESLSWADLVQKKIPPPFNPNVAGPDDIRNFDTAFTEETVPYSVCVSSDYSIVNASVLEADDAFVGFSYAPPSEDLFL
# [7] = molecular target: T3, Serine/threonine-protein kinase Sgk3 (Homo sapiens); conditions: at 1 µM
# [8] = molecular target: 5'-AMP-activated protein kinase catalytic subunit alpha-1 (Homo sapiens) (UniProt Q13131); conditions: at 0.1 µM
# Chain of 5'-AMP-activated protein kinase catalytic subunit alpha-1 (Homo sapiens) (Q13131 whole entry, looked up): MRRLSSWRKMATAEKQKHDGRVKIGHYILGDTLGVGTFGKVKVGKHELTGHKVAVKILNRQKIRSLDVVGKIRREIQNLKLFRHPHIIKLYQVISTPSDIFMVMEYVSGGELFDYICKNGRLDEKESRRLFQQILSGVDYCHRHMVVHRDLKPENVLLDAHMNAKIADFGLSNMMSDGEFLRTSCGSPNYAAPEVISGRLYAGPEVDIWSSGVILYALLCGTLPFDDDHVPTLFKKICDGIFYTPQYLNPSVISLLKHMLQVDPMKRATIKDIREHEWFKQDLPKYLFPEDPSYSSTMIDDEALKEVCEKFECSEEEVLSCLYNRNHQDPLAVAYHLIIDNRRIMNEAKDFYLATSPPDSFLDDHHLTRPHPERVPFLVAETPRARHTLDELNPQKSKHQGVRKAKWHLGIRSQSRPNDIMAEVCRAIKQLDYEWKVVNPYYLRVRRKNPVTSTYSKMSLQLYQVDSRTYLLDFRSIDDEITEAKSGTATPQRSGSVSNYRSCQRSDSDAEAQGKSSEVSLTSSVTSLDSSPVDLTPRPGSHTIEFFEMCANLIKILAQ
# [9] = molecular target: 5'-AMP-activated protein kinase catalytic subunit alpha-1 (Homo sapiens) (UniProt Q13131); conditions: at 1 µM
# [10] = molecular target: 5'-AMP-activated protein kinase catalytic subunit alpha-2 (Homo sapiens) (UniProt P54646); conditions: at 0.1 µM
# Chain of 5'-AMP-activated protein kinase catalytic subunit alpha-2 (Homo sapiens) (P54646 whole entry, looked up): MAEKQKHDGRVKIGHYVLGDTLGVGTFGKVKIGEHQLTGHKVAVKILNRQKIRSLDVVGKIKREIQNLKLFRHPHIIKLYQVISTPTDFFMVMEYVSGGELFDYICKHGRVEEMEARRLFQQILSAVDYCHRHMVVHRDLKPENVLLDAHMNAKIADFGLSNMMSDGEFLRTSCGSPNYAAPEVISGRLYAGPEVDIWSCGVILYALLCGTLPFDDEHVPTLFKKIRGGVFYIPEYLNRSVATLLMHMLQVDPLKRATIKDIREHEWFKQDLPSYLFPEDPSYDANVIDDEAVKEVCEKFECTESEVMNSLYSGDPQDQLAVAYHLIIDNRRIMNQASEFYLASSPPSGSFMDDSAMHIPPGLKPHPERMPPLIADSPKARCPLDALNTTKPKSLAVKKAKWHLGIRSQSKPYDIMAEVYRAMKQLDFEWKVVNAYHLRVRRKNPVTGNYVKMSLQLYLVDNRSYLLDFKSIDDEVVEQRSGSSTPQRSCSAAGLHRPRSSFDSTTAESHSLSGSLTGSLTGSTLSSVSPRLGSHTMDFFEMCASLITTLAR
# [11] = molecular target: 5'-AMP-activated protein kinase catalytic subunit alpha-2 (Homo sapiens) (UniProt P54646); conditions: at 1 µM
# [12] = molecular target: T4, NUAK family SNF1-like kinase 1 (Homo sapiens) (UniProt O60285); conditions: at 0.1 µM
# T4 sequence (whole entry): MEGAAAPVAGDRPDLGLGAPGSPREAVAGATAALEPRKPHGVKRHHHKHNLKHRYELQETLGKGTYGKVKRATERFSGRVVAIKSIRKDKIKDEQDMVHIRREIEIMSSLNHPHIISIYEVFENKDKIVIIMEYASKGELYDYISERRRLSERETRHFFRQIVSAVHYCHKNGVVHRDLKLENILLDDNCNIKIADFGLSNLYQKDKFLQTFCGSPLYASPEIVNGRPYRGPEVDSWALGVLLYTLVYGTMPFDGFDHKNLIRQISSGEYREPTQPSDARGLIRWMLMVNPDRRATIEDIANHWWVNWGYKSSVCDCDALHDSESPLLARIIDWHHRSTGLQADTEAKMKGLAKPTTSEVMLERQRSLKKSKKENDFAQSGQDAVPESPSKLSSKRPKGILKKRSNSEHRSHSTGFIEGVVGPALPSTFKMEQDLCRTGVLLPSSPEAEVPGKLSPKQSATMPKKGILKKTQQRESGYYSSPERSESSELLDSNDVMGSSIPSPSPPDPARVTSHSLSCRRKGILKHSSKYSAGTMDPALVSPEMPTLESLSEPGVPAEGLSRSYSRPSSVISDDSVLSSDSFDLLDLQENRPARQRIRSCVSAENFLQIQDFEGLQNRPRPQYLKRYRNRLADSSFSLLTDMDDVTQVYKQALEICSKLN
# [13] = molecular target: T4, NUAK family SNF1-like kinase 1 (Homo sapiens); conditions: at 1 µM
# [14] = molecular target: T5, Serine/threonine-protein kinase BRSK1 (Homo sapiens) (UniProt Q8TDC3); conditions: at 0.1 µM
# T5 sequence (whole entry): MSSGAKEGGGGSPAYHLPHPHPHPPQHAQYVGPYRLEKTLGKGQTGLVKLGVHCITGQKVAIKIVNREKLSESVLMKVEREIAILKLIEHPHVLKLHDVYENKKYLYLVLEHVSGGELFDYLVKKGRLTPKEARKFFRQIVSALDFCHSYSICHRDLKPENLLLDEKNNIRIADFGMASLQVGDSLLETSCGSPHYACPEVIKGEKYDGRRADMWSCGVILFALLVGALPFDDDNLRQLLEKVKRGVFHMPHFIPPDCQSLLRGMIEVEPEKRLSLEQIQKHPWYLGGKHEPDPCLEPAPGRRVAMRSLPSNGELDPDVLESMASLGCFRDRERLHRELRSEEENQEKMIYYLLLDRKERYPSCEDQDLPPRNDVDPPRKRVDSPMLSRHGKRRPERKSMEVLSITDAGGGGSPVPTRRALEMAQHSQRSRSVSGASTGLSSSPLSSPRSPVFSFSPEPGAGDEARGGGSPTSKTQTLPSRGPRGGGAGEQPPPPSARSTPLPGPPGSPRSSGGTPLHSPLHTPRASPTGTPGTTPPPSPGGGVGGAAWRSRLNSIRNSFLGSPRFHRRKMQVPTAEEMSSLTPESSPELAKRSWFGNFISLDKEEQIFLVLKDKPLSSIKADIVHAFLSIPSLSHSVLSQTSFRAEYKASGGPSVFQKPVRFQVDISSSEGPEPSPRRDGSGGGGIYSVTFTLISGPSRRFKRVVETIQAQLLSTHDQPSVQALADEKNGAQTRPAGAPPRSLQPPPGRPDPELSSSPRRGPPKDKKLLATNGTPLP
# [15] = molecular target: T5, Serine/threonine-protein kinase BRSK1 (Homo sapiens); conditions: at 1 µM
# [16] = molecular target: T6, Serine/threonine-protein kinase BRSK2 (Homo sapiens) (UniProt Q8IWQ3); conditions: at 0.1 µM
# T6 sequence (whole entry): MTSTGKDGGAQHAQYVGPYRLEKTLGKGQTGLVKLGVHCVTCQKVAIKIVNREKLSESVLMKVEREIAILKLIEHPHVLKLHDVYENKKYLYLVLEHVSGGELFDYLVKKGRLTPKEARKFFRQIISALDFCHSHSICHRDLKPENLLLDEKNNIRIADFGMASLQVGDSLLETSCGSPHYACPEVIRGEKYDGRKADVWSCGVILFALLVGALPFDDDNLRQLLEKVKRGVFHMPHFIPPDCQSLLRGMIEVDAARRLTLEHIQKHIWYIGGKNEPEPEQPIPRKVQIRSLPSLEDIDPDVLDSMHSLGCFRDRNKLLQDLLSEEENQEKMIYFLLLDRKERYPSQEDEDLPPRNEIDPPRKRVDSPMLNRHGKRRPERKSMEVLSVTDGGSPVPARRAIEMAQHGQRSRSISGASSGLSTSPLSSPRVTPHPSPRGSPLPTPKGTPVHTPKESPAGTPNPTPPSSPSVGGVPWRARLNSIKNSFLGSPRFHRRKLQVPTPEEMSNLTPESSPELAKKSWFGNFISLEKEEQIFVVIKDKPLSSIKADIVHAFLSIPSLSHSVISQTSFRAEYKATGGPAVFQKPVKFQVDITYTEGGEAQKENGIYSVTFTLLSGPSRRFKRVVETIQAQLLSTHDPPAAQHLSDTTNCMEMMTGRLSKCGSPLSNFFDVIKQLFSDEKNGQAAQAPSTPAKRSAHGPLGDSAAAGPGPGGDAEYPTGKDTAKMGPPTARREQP
# [17] = molecular target: T6, Serine/threonine-protein kinase BRSK2 (Homo sapiens); conditions: at 1 µM
# [18] = molecular target: Calcium/calmodulin-dependent protein kinase type 1D (Homo sapiens) (UniProt Q8IU85); conditions: at 0.1 µM
# Chain of Calcium/calmodulin-dependent protein kinase type 1D (Homo sapiens) (Q8IU85 whole entry, looked up): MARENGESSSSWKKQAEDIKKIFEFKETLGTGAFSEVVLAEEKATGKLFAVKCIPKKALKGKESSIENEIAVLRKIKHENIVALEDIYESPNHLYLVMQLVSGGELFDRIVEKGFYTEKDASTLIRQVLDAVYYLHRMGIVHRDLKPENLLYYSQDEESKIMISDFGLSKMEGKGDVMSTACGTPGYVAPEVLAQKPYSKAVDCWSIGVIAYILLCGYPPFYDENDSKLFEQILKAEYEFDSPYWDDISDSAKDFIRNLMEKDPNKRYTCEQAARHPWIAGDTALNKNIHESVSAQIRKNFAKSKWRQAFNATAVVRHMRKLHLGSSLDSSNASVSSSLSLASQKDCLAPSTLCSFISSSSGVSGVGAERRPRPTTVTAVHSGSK
# [19] = molecular target: Calcium/calmodulin-dependent protein kinase type 1D (Homo sapiens) (UniProt Q8IU85); conditions: at 1 µM
# [20] = molecular target: Calcium/calmodulin-dependent protein kinase type II subunit alpha (Homo sapiens) (UniProt Q9UQM7); conditions: at 0.1 µM;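 also: reported values are averages (mean inhibition of CAMK2A)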
# Chain of Calcium/calmodulin-dependent protein kinase type II subunit alpha (Homo sapiens) (Q9UQM7 whole entry): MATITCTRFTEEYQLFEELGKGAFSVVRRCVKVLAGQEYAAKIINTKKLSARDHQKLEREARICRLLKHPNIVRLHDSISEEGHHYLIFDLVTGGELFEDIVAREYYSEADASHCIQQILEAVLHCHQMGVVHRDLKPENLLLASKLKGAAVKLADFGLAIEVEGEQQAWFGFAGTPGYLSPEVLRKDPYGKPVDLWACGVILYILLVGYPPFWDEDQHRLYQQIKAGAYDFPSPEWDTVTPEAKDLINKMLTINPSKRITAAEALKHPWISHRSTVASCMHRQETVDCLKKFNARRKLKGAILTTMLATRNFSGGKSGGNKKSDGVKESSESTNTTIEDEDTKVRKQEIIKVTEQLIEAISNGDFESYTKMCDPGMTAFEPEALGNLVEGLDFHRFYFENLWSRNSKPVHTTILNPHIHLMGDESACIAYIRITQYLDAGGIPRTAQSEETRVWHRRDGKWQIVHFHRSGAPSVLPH
# Chain of Ribosomal protein S6 kinase alpha-6 (Homo sapiens) (Q9UK32 whole entry): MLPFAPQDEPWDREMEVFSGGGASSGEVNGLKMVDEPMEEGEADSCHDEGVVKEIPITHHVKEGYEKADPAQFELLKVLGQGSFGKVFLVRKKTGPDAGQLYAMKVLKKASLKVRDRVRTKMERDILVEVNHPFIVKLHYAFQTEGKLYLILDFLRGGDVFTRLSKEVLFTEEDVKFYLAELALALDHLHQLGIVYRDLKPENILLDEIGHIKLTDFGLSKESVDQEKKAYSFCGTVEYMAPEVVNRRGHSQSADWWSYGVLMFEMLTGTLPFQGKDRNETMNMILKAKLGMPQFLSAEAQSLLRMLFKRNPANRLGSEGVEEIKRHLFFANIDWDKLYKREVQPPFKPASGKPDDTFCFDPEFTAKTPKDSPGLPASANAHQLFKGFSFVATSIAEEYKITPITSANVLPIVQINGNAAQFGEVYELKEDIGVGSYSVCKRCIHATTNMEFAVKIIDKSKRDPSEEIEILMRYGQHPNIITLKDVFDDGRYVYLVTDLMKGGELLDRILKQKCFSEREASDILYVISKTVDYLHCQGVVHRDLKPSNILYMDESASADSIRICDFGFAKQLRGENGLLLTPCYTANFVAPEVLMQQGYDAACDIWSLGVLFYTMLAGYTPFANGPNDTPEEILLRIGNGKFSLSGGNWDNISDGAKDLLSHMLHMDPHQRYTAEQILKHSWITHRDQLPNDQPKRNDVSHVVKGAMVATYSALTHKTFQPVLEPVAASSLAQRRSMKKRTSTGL
SMILES,inhibition [1] [%],inhibition [2] [%],inhibition [3] [%],inhibition [4] [%],inhibition [5] [%],inhibition [6] [%],inhibition [7] [%],inhibition [8] [%],inhibition [9] [%],inhibition [10] [%],inhibition [11] [%],inhibition [12] [%],inhibition [13] [%],inhibition [14] [%],inhibition [15] [%],inhibition [16] [%],inhibition [17] [%],inhibition [18] [%],inhibition [19] [%],inhibition [20] [%]
CCC(=O)Nc1ccc(C)c(-c2ccc(C(=O)NCC3CC3)cc2)c1,1.25,1.88,2.02,1.32,0.49,2.14,2.43,1.31,2.54,4.95,2.49,0.85,1.36,1.35,0.24,1.47,2.78,0.77,1.64,1.27
C[C@@H](Oc1cc(-n2cnc3ccc(OCC4CCN(C)CC4)cc32)sc1C(N)=O)c1ccccc1Cl,42.4,2.62,4.04,4.94,3.37,2.38,3.66,6.05,24.5,8.96,13.7,30.2,71.9,28.5,60,38.5,72.8,1.56,5.96,6.36
NC(=O)c1cc(-c2ccc(F)cc2)cc(-c2ccncc2)c1N,0.89,3.79,4.51,1.44,2.58,3.22,5.96,2.78,2.57,2.54,2.48,-0.64,-1.26,0.38,-1.89,1.65,2.63,-0.61,0.29,3.47
